# Experiments:
# Assay in all cases: yeast three-hybrid, YBZ-1, SC-Leu-His + 0.5 mM 3-AT, 4 days
# Conditions in all cases: tags: N-Gal4 AD-HA kept; label: inside an RPR1-promoter hybrid RNA with tandem MS2 sites; ssRNA
# [1] = molecular target: PUM1 PUF domain R2-KCA (Homo sapiens, UniProt Q14671 828-1176, N899K;Y900C;Q903A)
# How it was run: (§1)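 Pumilio-1 PUF domain libraries, randomized at the three base-contacting residues of each repeat, were co-expressed with matching RNA elements from a centromeric plasmid in strain YBZ-1, which carries a LexA–MS2 coat fusion and a HIS3 reporter. Transformants grew for four days on SC-Leu (input) or on SC-Leu-His + 0.5 mM 3-AT (selection), and the repeat regions were PCR-amplified and Illumina-sequenced. The interaction score is the log change in variant frequency from input to selection. That logarithm is base 2, with a pseudocount of 1 where a variant was absent.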
# [2] = molecular target: PUM1 PUF domain R2-EWA (Homo sapiens, UniProt Q14671 828-1176, N899E;Y900W;Q903A)
# How it was run: as §1
# [3] = molecular target: PUM1 PUF domain R4-MPT (Homo sapiens, UniProt Q14671 828-1176, N971M;H972P;Q975T)
# How it was run: as §1
# [4] = molecular target: PUM1 PUF domain R1-RCM (Homo sapiens, UniProt Q14671 828-1176, S863R;R864C;Q867M)
# How it was run: as §1
# [5] = molecular target: PUM1 PUF domain R5-TRW (Homo sapiens, UniProt Q14671 828-1176, C1007T;Q1011W)
# How it was run: as §1
# [6] = molecular target: PUM1 PUF domain R8-TYC (Homo sapiens, UniProt Q14671 828-1176, N1122T;Q1126C)
# Sequence of PUM1 PUF domain R8-TYC (Q14671 828-1176 N1122T/Q1126C): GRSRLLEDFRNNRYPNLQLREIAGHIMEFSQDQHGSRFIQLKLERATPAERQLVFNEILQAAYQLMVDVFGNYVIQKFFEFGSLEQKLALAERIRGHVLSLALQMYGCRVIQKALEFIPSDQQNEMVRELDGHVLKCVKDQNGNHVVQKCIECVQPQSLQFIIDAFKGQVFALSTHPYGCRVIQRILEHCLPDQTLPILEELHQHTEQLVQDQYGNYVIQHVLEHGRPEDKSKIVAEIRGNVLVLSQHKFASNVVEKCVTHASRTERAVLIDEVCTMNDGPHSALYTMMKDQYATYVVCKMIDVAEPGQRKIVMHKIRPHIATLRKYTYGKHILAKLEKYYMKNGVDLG
# How it was run: as §1
# [7] = molecular target: PUM1 PUF domain R8-KFG (Homo sapiens, UniProt Q14671 828-1176, N1122K;Y1123F;Q1126G)
# How it was run: as §1
# [8] = molecular target: PUM1 PUF domain R8-RWL (Homo sapiens, UniProt Q14671 828-1176, N1122R;Y1123W;Q1126L)
# How it was run: as §1
# [9] = molecular target: PUM1 PUF domain R8-RWC (Homo sapiens, UniProt Q14671 828-1176, N1122R;Y1123W;Q1126C)
# How it was run: as §1
# [10] = molecular target: PUM1 PUF domain R5-GKR (Homo sapiens, UniProt Q14671 828-1176, C1007G;R1008K;Q1011R)
# How it was run: as §1
# [11] = molecular target: PUM1 PUF domain R3-EFG (Homo sapiens, UniProt Q14671 828-1176, C935E;R936F;Q939G)
# How it was run: as §1
# [12] = molecular target: PUM1 PUF domain R3-SWL (Homo sapiens, UniProt Q14671 828-1176, C935S;R936W;Q939L)
# How it was run: as §1
# [13] = molecular target: PUM1 PUF domain R3-SCQ (Homo sapiens, UniProt Q14671 828-1176, C935S;R936C)
# How it was run: as §1
# [14] = molecular target: PUM1 PUF domain R5-DHK (Homo sapiens, UniProt Q14671 828-1176, C1007D;R1008H;Q1011K)
# How it was run: as §1
# [15] = molecular target: PUM1 PUF domain R5-VYY (Homo sapiens, UniProt Q14671 828-1176, C1007V;R1008Y;Q1011Y)
# How it was run: as §1
# [16] = molecular target: T1, PUM1 PUF domain R6-CWA (Homo sapiens, UniProt Q14671 828-1176, N1043C;Y1044W;Q1047A)
# T1 sequence: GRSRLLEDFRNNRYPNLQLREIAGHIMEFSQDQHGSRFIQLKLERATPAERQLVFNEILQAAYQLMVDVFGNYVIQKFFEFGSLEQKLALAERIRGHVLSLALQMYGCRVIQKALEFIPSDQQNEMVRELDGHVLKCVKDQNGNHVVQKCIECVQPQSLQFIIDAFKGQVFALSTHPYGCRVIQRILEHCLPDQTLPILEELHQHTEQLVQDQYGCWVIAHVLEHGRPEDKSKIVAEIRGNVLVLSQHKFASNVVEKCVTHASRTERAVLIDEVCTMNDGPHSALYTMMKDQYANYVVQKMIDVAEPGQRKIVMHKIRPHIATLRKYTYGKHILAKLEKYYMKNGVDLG
# How it was run: as §1
# [17] = molecular target: PUM1 PUF domain R3-VRF (Homo sapiens, UniProt Q14671 828-1176, C935V;Q939F)
# How it was run: as §1
# [18] = molecular target: PUM1 PUF domain R4-SLY (Homo sapiens, UniProt Q14671 828-1176, N971S;H972L;Q975Y)
# How it was run: as §1
# [19] = molecular target: PUM1 PUF domain R3-SVE (Homo sapiens, UniProt Q14671 828-1176, C935S;R936V;Q939E)
# How it was run: as §1
# [20] = molecular target: PUM1 PUF domain R3-STD (Homo sapiens, UniProt Q14671 828-1176, C935S;R936T;Q939D)
# How it was run: as §1
# Sequence of PUM1 PUF domain R2-KCA (Q14671 828-1176 N899K/Y900C/Q903A): as the sequence (Q14671 828-1176 N1122T/Q1126C) above, with N72K, Y73C, Q76A, T295N, C299Q counted along it
sequence,measurement,setting,value
GGCUAGAACUAGUGGAUCCCCCGGCGCCCGGCGGCUCGAGCCCGGGUAAGUGUAAAGAGUCUGCAUGCCGCCGGGCGCCAUGCCUGCAGGUCGACUCUAGAAAACAUG,binding signal,[1],3.39 log2 enrichment (interaction score)
same,binding signal,[2],2.1 log2 enrichment (interaction score)
GGCUAGAACUAGUGGAUCCCCCGGCGCCCGGCGGCUCGAGCCCGGGUAAGUGUAUAUAGUCUGCAUGCCGCCGGGCGCCAUGCCUGCAGGUCGACUCUAGAAAACAUG,binding signal,[3],2.81 log2 enrichment (interaction score)
GGCUAGAACUAGUGGAUCCCCCGGCGCCCGGCGGCUCGAGCCCGGGUAAGUGUAAAUGGUCUGCAUGCCGCCGGGCGCCAUGCCUGCAGGUCGACUCUAGAAAACAUG,binding signal,[4],0.08 log2 enrichment (interaction score)
GGCUAGAACUAGUGGAUCCCCCGGCGCCCGGCGGCUCGAGCCCGGGUAAGUGUGAAUAGUCUGCAUGCCGCCGGGCGCCAUGCCUGCAGGUCGACUCUAGAAAACAUG,binding signal,[5],0.38 log2 enrichment (interaction score)
GGCUAGAACUAGUGGAUCCCCCGGCGCCCGGCGGCUCGAGCCCGGGUAAGCGUAAAUAGUCUGCAUGCCGCCGGGCGCCAUGCCUGCAGGUCGACUCUAGAAAACAUG,binding signal,[6],2.53 log2 enrichment (interaction score)
same,binding signal,[7],2.54 log2 enrichment (interaction score)
same,binding signal,[8],6.58 log2 enrichment (interaction score)
same,binding signal,[9],4.12 log2 enrichment (interaction score)
GGCUAGAACUAGUGGAUCCCCCGGCGCCCGGCGGCUCGAGCCCGGGUAAGUGUCAAUAGUCUGCAUGCCGCCGGGCGCCAUGCCUGCAGGUCGACUCUAGAAAACAUG,binding signal,[10],6.15 log2 enrichment (interaction score)
GGCUAGAACUAGUGGAUCCCCCGGCGCCCGGCGGCUCGAGCCCGGGUAAGUGUAAUUAGUCUGCAUGCCGCCGGGCGCCAUGCCUGCAGGUCGACUCUAGAAAACAUG,binding signal,[11],3.8 log2 enrichment (interaction score)
same,binding signal,[12],1.78 log2 enrichment (interaction score)
same,binding signal,[13],1.65 log2 enrichment (interaction score)
GGCUAGAACUAGUGGAUCCCCCGGCGCCCGGCGGCUCGAGCCCGGGUAAGUGUAAAUAGUCUGCAUGCCGCCGGGCGCCAUGCCUGCAGGUCGACUCUAGAAAACAUG,binding signal,[11],4.8 log2 enrichment (interaction score)
same,binding signal,[14],2.94 log2 enrichment (interaction score)
same,binding signal,[15],2.98 log2 enrichment (interaction score)
same,binding signal,[12],3.24 log2 enrichment (interaction score)
same,binding signal,[16],4.17 log2 enrichment (interaction score)
same,binding signal,[7],6.69 log2 enrichment (interaction score)
same,binding signal,[3],3.73 log2 enrichment (interaction score)
same,binding signal,[5],2.78 log2 enrichment (interaction score)
same,binding signal,[8],5.06 log2 enrichment (interaction score)
same,binding signal,[17],4.4 log2 enrichment (interaction score)
same,binding signal,[18],2.48 log2 enrichment (interaction score)
same,binding signal,[10],1.48 log2 enrichment (interaction score)
same,binding signal,[9],4.9 log2 enrichment (interaction score)
GGCUAGAACUAGUGGAUCCCCCGGCGCCCGGCGGCUCGAGCCCGGGUAAGUGUAAAAAGUCUGCAUGCCGCCGGGCGCCAUGCCUGCAGGUCGACUCUAGAAAACAUG,binding signal,[2],5.74 log2 enrichment (interaction score)
GGCUAGAACUAGUGGAUCCCCCGGCGCCCGGCGGCUCGAGCCCGGGUAAGUGUUAAUAGUCUGCAUGCCGCCGGGCGCCAUGCCUGCAGGUCGACUCUAGAAAACAUG,binding signal,[10],2.96 log2 enrichment (interaction score)
GGCUAGAACUAGUGGAUCCCCCGGCGCCCGGCGGCUCGAGCCCGGGUAAGUGUAAAUCGUCUGCAUGCCGCCGGGCGCCAUGCCUGCAGGUCGACUCUAGAAAACAUG,binding signal,[4],2.75 log2 enrichment (interaction score)
GGCUAGAACUAGUGGAUCCCCCGGCGCCCGGCGGCUCGAGCCCGGGUAAGUGUAAGUAGUCUGCAUGCCGCCGGGCGCCAUGCCUGCAGGUCGACUCUAGAAAACAUG,binding signal,[11],4.12 log2 enrichment (interaction score)
same,binding signal,[13],2.27 log2 enrichment (interaction score)
same,binding signal,[19],4.64 log2 enrichment (interaction score)
same,binding signal,[20],2.07 log2 enrichment (interaction score)
GGCUAGAACUAGUGGAUCCCCCGGCGCCCGGCGGCUCGAGCCCGGGUAAGUGUAACUAGUCUGCAUGCCGCCGGGCGCCAUGCCUGCAGGUCGACUCUAGAAAACAUG,binding signal,[11],2.94 log2 enrichment (interaction score)
GGCUAGAACUAGUGGAUCCCCCGGCGCCCGGCGGCUCGAGCCCGGGUAAGGGUAAAUAGUCUGCAUGCCGCCGGGCGCCAUGCCUGCAGGUCGACUCUAGAAAACAUG,binding signal,[7],4.73 log2 enrichment (interaction score)

# — article PMC8384837, “Expanding the binding specificity for RNA recognition by a PUF domain”
